Laboratory results as given in PubChem BioAssay (NCI).
This is part of a sample that, as a whole, favours compounds with a hit. Of some 83,000 tested, about 20% had one in any assay.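 Plates (96-well) were seeded with cells, treated with compound at one concentration, and incubated for 48 hours before percent growth was determined.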 Values without a mark were called inactive. Active and inactive are the calls of the source. The calls were made as follows: active = growth percent below 10; inactive = the rest.

Assays:
Assay in all cases: NCI-60 one-dose screen, 48 h (100 = growth as untreated, 0 = no growth, -100 = all killed)
Settings in all cases: 10 µM unless noted
[1] = tested on: HCT-15 colon
[2] = tested on: HT29 colon
[3] = tested on: SNB-75 CNS
[4] = tested on: SNB-19 CNS
[5] = tested on: U251 CNS
[6] = tested on: PC-3 prostate
[7] = tested on: SK-MEL-5 melanoma
[8] = tested on: UACC-62 melanoma
[9] = tested on: LOX IMVI melanoma
[10] = tested on: SK-MEL-28 melanoma
[11] = tested on: SK-MEL-2 melanoma
[12] = tested on: EKVX NSCLC
[13] = tested on: SN12C renal
[14] = tested on: UO-31 renal
[15] = tested on: TK-10 renal
[16] = tested on: ACHN renal
[17] = tested on: CAKI-1 renal
[18] = tested on: A498 renal
[19] = tested on: CCRF-CEM leukemia
[20] = tested on: MOLT-4 leukemia

Row | Compound | growth [1] | growth [2] | growth [3] | growth [4] | growth [5] | growth [6] | growth [7] | growth [8] | growth [9] | growth [10] | growth [11] | growth [12] | growth [13] | growth [14] | growth [15] | growth [16] | growth [17] | growth [18] | growth [19] | growth [20]
1 | O=C(Nc1ncc(Cc2ccc(Cl)cc2)s1)C1=NCCCCN1 | 98.9% | 102% | 102% | 106% | 106% | 101% | 99.8% | 97.7% | 98.7% | 108% | 110% | 106% | 106% | 84.3% | 108% | 109% | 90.5% | 112% | 101% | 99.4%
2 | COc1ccc(CNc2ccc3nc(CCC4CCCCC4)[nH]c3c2)cc1 | 42% | 18.4% | 69.4% | 84% | 60.9% | 59.1% | 38% | 69.9% | 81.5% | 76.4% | 87% | 79.1% | 68% | 33.9% | 86.4% | 93.4% | 72.2% | 53.2% | 69.2% | 52.9%
3 | COc1ccc(NC(=O)c2ccc(NC3=C(c4ccc(Cl)cc4)C(=O)NC3=O)cc2)cc1 | 75.1% | 66.7% | 85.7% | 91.8% | 82.3% | 64.3% | 80.8% | 81.6% | 87.7% | 101% | 70.4% | 84.7% | 88.6% | 64.6% | 82.8% | 85.9% | 83.9% | 87.5% | 85.1% | 52.6%
4 | CC(C)(C)n1cc(-c2ccnc(NCCNS(=O)(=O)c3ccc(C(F)(F)F)cc3)c2)c(-c2ccccc2)n1 | 75.6% | 53.7% | 80.9% | 101% | 75.4% | 65.8% | 80.7% | 80.9% | 93.1% | 100% | 105% | 73.9% | 86% | 58.9% | 104% | 102% | 90.6% | 61.7% | 74.6% | 72.2%
5 | Cc1ccc(NC(=O)c2ccc(Nc3ncnc4c3cnn4-c3cccc(F)c3)cc2)cc1 | 100% | 98.8% | 93.5% | 94.2% | 102% | 100% | 99.8% | 90.7% | 92.8% | 106% | 104% | 102% | 96.2% | 90.8% | 105% | 98.4% | 90.7% | 80.7% | 95.5% | 96.3%
6 | CCOC(=O)c1cc(C(=O)c2cc(OC)cc(OC)c2)n2ncccc12 | 21.5% | 7.23% (active) | 23.5% | 47.1% | 24.7% | 36.2% | 26% | 26.2% | 39.7% | 71.2% | 19.3% | 49.7% | 44.8% | 47.8% | 63.9% | 53.2% | 34.1% | -3.04% (active) | 24% | 32.6%
7 | O=C1Nc2ccccc2/C1=C/c1cccn1CCCCCCn1c2ccccc2c(=O)c2ccccc21 | 23% | 92.9% | 92.3% | 97.1% | 92.4% | 40.1% | 34.7% | 50.3% | 91.2% | 111% | 86.3% | 65.3% | 93.6% | 56.2% | 78.7% | 89.7% | 72.6% | 103% | 49.8% | 50.9%
8 | CCCCCCCCCCCCCC[n+]1ccc2c(C)c3c(c(C)c2c1)c1cc(O)ccc1n3CC | 19.9% | 4.46% (active) | -59.9% (active) | -77.9% (active) | -89% (active) | -88% (active) | -89.9% (active) | -68.5% (active) | -70% (active) | -93.9% (active) | -81.6% (active) | -34.5% (active) | -74.9% (active) | -1.41% (active) | -46.6% (active) | -25.3% (active) | 31.4% | -19.8% (active) | -16% (active) | -44.5% (active)
9 | COc1ccc(/C=C\c2cc(OC)c(OC)c(OC)c2)cc1OCC(=O)Nc1nc2ccccc2s1 | 23% | 1.98% (active) | 30.3% | 43.8% | 13.9% | 31.1% | -64% (active) | 28% | 11.5% | 65.4% | 26.7% | 55.8% | 34.9% | 4.73% (active) | 4.64% (active) | 16.9% | 17.6% | 25.1% | 35.3% | 6.31% (active)
10 | O=c1[nH]c(CN2CCN(c3ccccc3)CC2)nc2c(Br)cc(Br)cc12 | 71.5% | 105% | 95.8% | 108% | 101% | 103% | 109% | 84.4% | 99.7% | 108% | 91.2% | 96.3% | 110% | 77.8% | 120% | 101% | 99.7% | 121% | 88.9% | 89.6%
11 | COc1cc2ncnc(Nc3ccc(S(=O)(=O)Nc4cc(C)on4)cc3)c2cc1OCCCN1CCOCC1 | 105% | 101% | 90.8% | 101% | 95.2% | 103% | 97.1% | 104% | 96.4% | 115% | 101% | 93.4% | 104% | 88.1% | 95.3% | 106% | 98% | 104% | 104% | 101%
12 | O=C(Nc1ncc(Cc2cc(C(F)(F)F)ccc2Cl)s1)C(=S)N1CCOCC1 | 78.6% | 95.1% | 86.7% | 96.9% | 90.3% | 81.3% | 96.6% | 72.6% | 90.5% | 114% | 104% | 83% | 96.2% | 69.5% | 88.5% | 99.4% | 67.1% | 90.3% | 92.3% | 93%
13 | COc1cccc2cc(N(C)c3nc(C)nc4c3CCC4)ccc12 | 8.06% (active) | 2.44% (active) | 30.5% | 30.4% | 5.05% (active) | 9.9% (active) | -35.5% (active) | 20.3% | 19.3% | 70.7% | 41% | 56.1% | 17.2% | 38.7% | 58% | 27.3% | 18.4% | -11.4% (active) | 15.2% | 14.8%
14 | Cc1ccc(C23CCC(=O)N2CCc2cncn23)cc1 (stereo not given) | 98.9% | 98.3% | 111% | 97.7% | 97.2% | 95% | 98.8% | 95.8% | 105% | 106% | 107% | 104% | 99% | 96.8% | 91.7% | 105% | 107% | 96.8% | 95.1% | 104%
